Screening data: PubChem BioAssay, The Scripps Research Institute Molecular Screening Center
PAFAH1B3 inh: blocks human PAF acetylhydrolase 1B catalytic subunit 3. recombinant PAFAH1B3, FP-rhodamine probe, fluorescence polarization. AID 492972. inhibition, % at 3.39 µM. 340,000 tested, 0.28% active. Q15102;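 active = inhibition above the screen-wide average of all tested compounds plus 3 SD, cut at about 25% in these data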;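 note: 0% = enzyme with DMSO only and 100% = wells lacking PAFAH1B3 protein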
eLon inh: E. coli protease La inhibition; P0A9M0; purified E. coli Lon protease, fluorescence polarization; inhibition, % at 7.94 µM; 360,000 tested, 0.42% active; AID 602123; in the data active = inhibition above about 13%, passing the limit was not always enough;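 note: 0% = enzyme with probe and DMSO and 100% = no enzyme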
PAFAH2 inh: inhibitors of human PAFAH2; 340,000 tested, 0.99% active; inhibition, % at 3.39 µM; recombinant PAFAH2, FP-rhodamine activity probe, fluorescence polarization; Q99487;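 active = inhibition above the mean over all tested compounds plus 3 SD, cut at about 30% in these data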;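 note: inhibitors block probe labeling of enzyme so polarization drops; 0% = enzyme with DMSO and 100% = wells lacking PAFAH2 protein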
pPAFAH FP inh: inhibitors of human plasma PAF acetylhydrolase (pPAFAH). Q13093. recombinant pPAFAH, FP-rhodamine probe fluorescence polarization. inhibition, % at 3.39 µM. 330,000 tested, 1.5% active. AID 463082;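 active = inhibition above the mean inhibition across the screen plus 3 SD, cut at about 25% in these data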;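 note: inhibitors block binding of the rhodamine activity-based probe so polarization drops; 0% = enzyme with DMSO and 100% = wells lacking pPAFAH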
PAFAH1B2 FP inh: inhibitors of human PAFAH1B2. recombinant PAFAH1B2, FP-rhodamine activity probe, fluorescence polarization. 340,000 tested, 1.2% active. inhibition, % at 3.39 µM;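 active = inhibition above the mean of all tested compounds plus 3 SD, cut at about 24% in these data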;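 note: 0% = enzyme with DMSO and 100% = wells lacking PAFAH1B2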
Rin1 Abl inh: human Rin1-Abl interaction inhibition; P00519+Q13671; TR-FRET Rin1/Abl binding, biochemical; inhibition, % at 7.35 µM; 360,000 tested, 0.4% active; in the data active = inhibition above about 5%, passing the limit was not always enough
* = called active by the depositor; · = no result shown. This is a sample that favours compounds with a hit; in the whole collection about 3.1% have one here.

SMILES	PAFAH1B3 inh	eLon inh	PAFAH2 inh	pPAFAH FP inh	PAFAH1B2 FP inh	Rin1 Abl inh
Cc1c(OCC(=O)N[C@@H](CSCc2ccccc2)C(=O)O)ccc2c3c(c(=O)oc12)CCC3	1.7	-2.0	13.1	·	24.4*	1.6
O=C(CCCN1C(=O)/C(=C\c2ccccc2)SC1=S)Nc1ccc(O)cc1C(=O)O	3.0	-8.0	6.2	12.8	63.6*	0.6
O=S(=O)(Nc1ncccn1)c1ccc(NC(=S)NCCc2ccc(Cl)cc2)cc1	-2.6	5.9	-0.3	0.8	43.6*	3.6
Cc1ccccc1NS(=O)(=O)c1ccc(OCC(=O)NCc2cccnc2)cc1	5.4	3.2	-0.6	33.5*	7.1	-2.7
C=CCN(C)NC(=O)Nc1ccccc1	11.3	-4.3	-2.2	2.2	2.7	3.9
Cc1cc(NC(=O)CCC(=O)N(CC(=O)NCC2CCCO2)c2ccc(F)c(Cl)c2)no1 (stereo unspecified)	-2.2	4.7	2.9	1.4	4.3	3.4
O=C(COC(=O)c1cccnc1Cl)NC1CCCc2ccccc21 (stereo unspecified)	8.2	4.8	27.2	2.3	14.1	-1.9
O=C(O)c1[nH]c2ccccc2c1C(c1ccccc1)c1c(C(=O)O)[nH]c2ccccc12	9.6	-6.4	13.2	2.1	88.5*	4.2
CCOC(=O)c1c(NC(=O)C(C)Sc2cccc[n+]2[O-])sc2c1CCN(Cc1ccccc1)C2 (stereo unspecified)	7.0	-103.1	-16.5	33.3*	-2.2	-6.1
CN(C(=O)c1cc(COc2c(F)cccc2F)on1)C1CCOC1 (stereo unspecified)	-0.2	-7.2	4.4	-2.6	2.9	1.6
C=CCn1c(-c2cccn(Cc3ccc(Cl)cc3)c2=O)n[nH]c1=S	4.4	5.7	-0.2	4.3	33.0*	-1.0
COCCNC(=O)C1(C)Oc2ccccc2NC1=O (stereo unspecified)	-3.4	0.0	-12.5	3.3	0.2	-2.0
N#CCC(=O)Nc1ccc(C(=O)OCC(=O)N=c2sccn2Cc2ccccc2Cl)cc1	-5.2	-32.2	-14.6	7.9	13.3	0.9
CCS(=O)(=O)C1=NN2C(=N)/C(=C\c3ccc(OS(=O)(=O)c4ccccc4)cc3)C(=O)N=C2S1	0.7	1.2	5.5	12.9	19.6	3.0
Cc1ccc(NC(=S)NNC(=O)c2ccc(N3CCOCC3)c([N+](=O)[O-])c2)cc1C	13.5	-8.9	11.7	25.9*	3.6	-4.2
COc1cc(CCN(C(=O)c2cccc(S(C)(=O)=O)c2)C(CCc2ccccc2)c2nc3ccccc3[nH]2)cc(OC)c1 (stereo unspecified)	·	-2.8	·	·	·	0.6
COc1cccc(NC(=O)CN2C(=O)NC(CCc3ccccc3)C2=O)c1 (stereo unspecified)	6.5	10.9	-1.0	-0.8	3.3	-1.2
CCn1cc(CN2CCC(C(=O)Nc3cccc(-c4cccc(F)c4)c3)CC2)cn1	2.0	11.3	-3.3	-3.4	1.9	1.3
N=C1C(c2nc(-c3ccc(F)cc3)cs2)=C(O)CN1CCCN1CCOCC1	6.8	-5.8	38.1*	9.6	6.4	-2.8
COC(=O)CCCn1nc(NC(=O)COc2ccc(F)cc2)cc1C	1.0	-7.1	-4.9	0.3	2.3	-3.9
Cc1ccc(C)c(OCCn2ccnc2)c1	4.3	-3.0	-3.0	-4.2	0.6	10.2*
Cc1ccc(-n2cccc2/C=C2/C(=N)N3C(=NC2=O)SN=C3S(C)(=O)=O)cc1	-7.7	-24.5	-6.5	2.0	27.7*	0.0
Cc1cc(NS(=O)(=O)c2c(C)c(C)cc(C)c2C)no1	-0.8	-3.3	0.0	5.0	-1.9	0.1
CC(C1=C(CCN(C)C)Cc2ccccc21)c1ccccn1 (stereo unspecified)	6.7	3.1	3.6	·	4.4	-2.8
CCOc1ccc(NC(=O)CN(C)C(=O)c2cc(-c3ccco3)nc3ccccc23)cc1OCC	3.0	2.6	-0.3	·	1.5	0.5
SMILES	PAFAH1B3 inh	eLon inh	PAFAH2 inh	pPAFAH FP inh	PAFAH1B2 FP inh	Rin1 Abl inh
Cc1cc(NC(=O)C2CCN(C(=O)c3ccco3)CC2)ccc1Br	0.9	-8.0	-3.5	6.9	4.6	1.3
COc1ccc([N+](=O)[O-])cc1N(CC(=O)NCCSc1ccc(C)cc1)S(C)(=O)=O	3.8	-1.6	8.0	-7.0	31.4*	-0.2
COc1ccc(C(=O)Nc2ccc(NS(=O)(=O)c3ccccc3)cc2)cc1OC	2.8	6.1	1.9	33.1*	1.1	-2.7
COc1ccc(NC(=O)Nc2nnc([C@H]3C[C@H](O)[C@@H](CO)O3)s2)cc1	·	-2.3	·	·	·	-1.4
COc1cccc(NC(=O)c2ccc(OC(F)(F)F)cc2)c1	-4.2	2.3	-2.4	-1.6	4.7	3.6
CCOc1ccccc1CNC(=O)c1ccc2c(c1)N(CC)CCS2	0.9	0.2	-2.7	12.2	4.9	-2.5
